Data taken from PubChem BioAssay (Tox21).
Values without a mark were called inactive. Results filed as inconclusive are left out. A call without a number means that no potency is given here. Calls of active or inactive are those of the source. Unless noted, calls follow the shape of the dose curve; as a rule, active = well fitted curve in the direction sought with a large enough effect in the repeat runs; inconclusive = weak or mixed curves; inactive = no such curve, though single readings can be large; an effect the other way counts as inactive or inconclusive.

Experiments:
[1] = molecular target: Thyrotropin receptor (Homo sapiens) (UniProt P16473); test: qHTS assay to identify small molecule agonists of the thyroid stimulating hormone receptor (TSHR) signaling pathway (AID 1224843; calls by dose curve; also: nearly all actives have a fitted effect of over 45% in size)
How it was run: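 Agonist-mode screen: TSHR HEK293 cells received test chemicals for half an hour at room temperature, then HTRF cAMP detection reagents for one hour prior to fluorescence measurement. Each chemical ran as a 15-concentration series, triplicated.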

[2] = qHTS assay to identify small molecule agonists of the hypoxia (HIF-1) signaling pathway (AID 1224846; active = well fitted activation curve with a large enough effect in the signal ratio in the repeat runs, not every such curve was filed as active; the % refers to the signal ratio)
How it was run: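 Reporter induction in HRE-bla ME-180 cells is taken as agonism: cells sit 5 hrs after plating, receive compounds or DMSO only, incubate 17 hrs at 37C under 5% CO2, and are loaded with CCF4-AM for beta-lactamase FRET measurement.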

[3] = qHTS assay to identify small molecule agonists of H2AX - cell viability counter screen (AID 1224847; calls by dose curve; also: nearly all actives have a fitted effect of over 30% in size; also: potency is read from the fitted curve at half-maximal effect)
How it was run: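 Cells plated first: CHO-K1, 1000 per well in 10% FBS medium, incubated overnight at 37C. Then 15-point compound titration added (final DMSO 0.76%) for 3 hr. Finally CellTiter-Glo added and luminescence read.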

[4] = qHTS assay to identify small molecule antagonists of the estrogen related receptor (ERR) signaling pathway from Tox21 library (AID 1224848); also: nearly all actives have a fitted effect of over 50% in size; also: potency is read from the fitted curve at half-maximal effect
How it was run: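 Quantitative high-throughput format: ERR reporter cells (2,000/well) pre-incubated 6 h, treated 18 h at 37 C with compounds in DMSO alongside positive and negative controls, then read by ONE-Glo luminescence.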

[5] = qHTS assay to identify small molecule agonists of the estrogen related receptor (ERR) signaling pathway from Tox21 library (AID 1224849; calls by dose curve; also: nearly all actives have a fitted effect of over 15% in size); conditions: ERR reporter cell line, ONE-Glo luciferase, 18 h; at 92.4 µM (top of the series) unless noted
How it was run: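 Tox21 compounds tested for ERR agonism in an NTP reporter cell line: 18 h treatment at 37 C, then ONE-Glo luminescence.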

[6] = qHTS RealTime-Glo MT Cell Viability Assay in HepG2 cells - 24 hour (AID 1224867); also: nearly all actives have a fitted effect of over 50% in size
How it was run: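 Luminescence read-out: viable HepG2 cells reduce a prosubstrate to a NanoLuc substrate, giving a signal proportional to live cell number. Reads taken at 0, 8, 16, 24, 32 and 40 h of compound exposure at 37 C.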

[7] = qHTS RealTime-Glo MT Cell Viability Assay in HEK293 cells - 32 hour (AID 1224868); also: nearly all actives have a fitted effect of over 50% in size; also: potency is read from the fitted curve at half-maximal effect
How it was run: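 Nonlytic real-time viability readout: viable cells convert prosubstrate to NanoLuc substrate, giving luminescence proportional to live cell number. HEK293, 600 cells/well, compound added after 5 h, continuous culture at 37 C.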

[8] = A CellTox Green Cytotoxicity Assay to monitor cytotoxicity in HEK293 cells - 0 hour (AID 1224869); also: nearly all actives have a fitted effect of over 50% in size
How it was run: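 Tox21 screen in HEK293: membrane-impermeant cyanine dye fluoresces on binding dead-cell DNA; compound pinned 5 h post-seeding, plates held at 37 C, signal read repeatedly through 40 h.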

[9] = qHTS assay to identify small molecule agonists of the hypoxia (HIF-1) signaling pathway - cell viability counter screen (AID 1224844; calls by dose curve; also: nearly all actives have a fitted effect of over 50% in size; also: potency is read from the fitted curve at half-maximal effect)
How it was run: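 HRE-bla ME-180; 0.5% dFBS; cpd 17 h, 37C, 5% CO2; CellTiter-Glo lum., 30 min RT, post-FRET read, same wells.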

[10] = qHTS assay to identify small molecule agonists of H2AX (AID 1224845; active = well fitted activation curve with a large enough effect in the signal ratio in the repeat runs, not every such curve was filed as active; the % refers to the signal ratio; also: potency is read from the fitted curve at half-maximal effect)
How it was run: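 Wild-type CHO-K1 cells, plated overnight, exposed 3hr at 37C to 15 concentrations (0.76% DMSO final). Lysed, then HTRF anti-pH2AX (S139) cryptate and anti-H2AX-d2 antibodies, 24 hr room temperature; 665/620 nm emission read.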

Chain of Thyrotropin receptor (Homo sapiens) (P16473 whole entry, looked up): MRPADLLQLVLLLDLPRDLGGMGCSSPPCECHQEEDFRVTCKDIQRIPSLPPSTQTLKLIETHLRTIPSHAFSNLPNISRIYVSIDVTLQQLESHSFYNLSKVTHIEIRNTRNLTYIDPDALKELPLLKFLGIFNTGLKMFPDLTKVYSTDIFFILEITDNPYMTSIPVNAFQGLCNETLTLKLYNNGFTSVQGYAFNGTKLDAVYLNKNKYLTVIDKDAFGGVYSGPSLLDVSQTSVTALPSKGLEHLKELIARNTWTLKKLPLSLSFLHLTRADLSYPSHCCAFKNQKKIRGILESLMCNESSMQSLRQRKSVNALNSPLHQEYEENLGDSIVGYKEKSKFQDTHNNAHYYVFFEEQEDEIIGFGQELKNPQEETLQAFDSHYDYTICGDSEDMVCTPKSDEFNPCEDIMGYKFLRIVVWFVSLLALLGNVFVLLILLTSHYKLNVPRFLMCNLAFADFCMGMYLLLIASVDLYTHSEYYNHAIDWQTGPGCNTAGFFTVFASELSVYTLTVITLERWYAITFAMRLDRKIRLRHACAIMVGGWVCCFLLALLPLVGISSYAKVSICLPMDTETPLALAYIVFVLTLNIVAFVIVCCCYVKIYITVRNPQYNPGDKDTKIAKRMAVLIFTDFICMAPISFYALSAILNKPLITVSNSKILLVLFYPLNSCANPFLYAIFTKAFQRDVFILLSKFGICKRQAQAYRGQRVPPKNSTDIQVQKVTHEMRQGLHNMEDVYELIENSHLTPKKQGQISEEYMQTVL

| Compound | Potency [1] | outcome [2] | Potency [3] | Potency [4] | activity change, positive = activation [5] | Potency [6] | Potency [7] | Potency [8] | Potency [9] | Potency [10] |
| --- | --- | --- | --- | --- | --- | --- | --- | --- | --- | --- |
| Clc1ccc(Nc2nnc(Cc3ccncc3)c3ccccc23)cc1 | inactive | inactive | inactive | 11.9 µM (active) | -42.3% [at 42.5 µM] | inactive | 21.3 µM (active) | inactive | – | – |
| NCCNCCO | – | inactive | inactive | inactive | 0.838% | inactive | inactive | inactive | inactive | inactive |
| NC(=O)c1ccncc1 | – | inactive | inactive | – | 6.51% | inactive | inactive | inactive | inactive | inactive |
| C[C@@H](CN(C)C)CN1c2ccccc2Sc2ccccc21 | – | inactive | inactive | – | -18.9% [at 42.5 µM] | – | 21.3 µM (active) | inactive | 19 µM (active) | inactive |
| Cc1ccccc1S | – | inactive | inactive | – | – | inactive | inactive | inactive | inactive | inactive |
| C=C(C)C(=O)OCCOCCOC(=O)C(=C)C | – | inactive | inactive | – | 6.4% | inactive | inactive | inactive | inactive | inactive |
| N#CCCN(CCO)CCO | – | inactive | inactive | – | – | inactive | inactive | inactive | inactive | inactive |
| C/C=C/C=C/C=O | – | inactive | inactive | inactive | 4.86% | inactive | – | inactive | 48.6 µM (active) | inactive |
| C=C(C)C(=O)OCCCCCCCCCCCCC | – | inactive | inactive | – | – | inactive | inactive | inactive | inactive | inactive |
| CC(C)(C)C(=O)C(=O)O | – | inactive | inactive | – | – | inactive | inactive | inactive | inactive | inactive |
| CC1(C)[C@@H](OC(=O)CCC(=O)O)CC[C@]2(C)[C@H]3C(=O)C=C4[C@@H]5C[C@@](C)(C(=O)O)CC[C@]5(C)CC[C@@]4(C)[C@]3(C)CC[C@@H]12 | inactive | – | – | inactive | 1.84% [at 42.5 µM] | inactive | inactive | inactive | – | inactive |
| CCOC(=O)c1ccccc1C(=C1C=C(Br)C(=O)C(Br)=C1)c1cc(Br)c(O)c(Br)c1 | inactive | – | inactive | – | -32.1% [at 42.5 µM] | inactive | – | inactive | – | – |
| C=C1C[C@@]23CC[C@H]4[C@@](C)(CCC[C@@]4(C)C(=O)O[C@@H]4O[C@H](CO)[C@@H](O)[C@H](O)[C@H]4O)[C@@H]2CC[C@]1(O[C@@H]1O[C@H](CO)[C@@H](O)[C@H](O[C@@H]2O[C@H](CO)[C@@H](O)[C@H](O)[C@H]2O)[C@H]1O[C@@H]1O[C@H](CO)[C@@H](O)[C@H](O)[C@H]1O)C3 | inactive | inactive | inactive | – | 1.6% | inactive | inactive | inactive | – | – |
| Cc1cc(O)c(C)c(C)c1O | – | inactive | inactive | – | 2.57% [at 42.5 µM] | inactive | – | inactive | inactive | inactive |
| O=C=Nc1ccc(Cl)c(Cl)c1 | – | inactive | inactive | 26.9 µM (active) | -41% | inactive | inactive | inactive | inactive | inactive |
| C[C@H]1c2cccc(O)c2C(O)=C2C(=O)[C@]3(O)C(O)=C(C(N)=O)C(=O)[C@@H](N(C)C)[C@@H]3[C@@H](O)[C@@H]21 | – | inactive | inactive | 18.8 µM (active) | -33.4% [at 42.5 µM] | inactive | inactive | inactive | inactive | inactive |
| O=C(/C=C/c1ccccc1)OCCc1ccccc1 | – | inactive | inactive | – | – | inactive | inactive | inactive | inactive | inactive |
| CCOC(=O)c1ccc(O)c(O)c1 | inactive | inactive | inactive | – | – | inactive | inactive | inactive | – | – |
| Clc1cc(Cl)nc(Cl)n1 | inactive | – | inactive | – | – | inactive | – | inactive | – | inactive |
| CCc1ccccc1 | – | inactive | inactive | – | – | inactive | inactive | inactive | inactive | inactive |
| FC(F)(F)c1ccccc1Cl | – | inactive | inactive | – | -2.05% | inactive | inactive | inactive | inactive | inactive |
| CC[N+](CC)(CCNC(=O)C(=O)NCC[N+](CC)(CC)Cc1ccccc1Cl)Cc1ccccc1Cl | – | inactive | inactive | inactive | 8.73% [at 42.5 µM] | inactive | inactive | inactive | inactive | inactive |
| CCCCN(CCN(CCCC)C(=O)N1CCOCC1)C(=O)N1CCOCC1 | – | inactive | inactive | – | – | inactive | inactive | inactive | inactive | inactive |
| CCOC(=O)[C@H](CCc1ccccc1)N[C@@H](C)C(=O)N(CC(=O)O)C1Cc2ccccc2C1 | – | inactive | inactive | – | – | inactive | inactive | inactive | 7.56 µM (active) | inactive |
| c1csc(SSc2cccs2)c1 | inactive | inactive | inactive | 61.1 µM (active) | -56.7% | – | – | inactive | – | – |

| Compound | Potency [1] | outcome [2] | Potency [3] | Potency [4] | activity change, positive = activation [5] | Potency [6] | Potency [7] | Potency [8] | Potency [9] | Potency [10] |
| --- | --- | --- | --- | --- | --- | --- | --- | --- | --- | --- |
| CC(O)c1ccccc1 (stereo unspecified) | – | inactive | inactive | inactive | 5.42% | inactive | inactive | inactive | inactive | inactive |
| Cc1cccc(O)c1N | inactive | inactive | inactive | – | -14.7% | inactive | – | inactive | – | – |
| Cc1ccccc1N=C(N)Nc1ccccc1C | – | inactive | inactive | inactive | -3.25% | inactive | inactive | inactive | inactive | inactive |
| CC(C)C=O | – | inactive | inactive | – | 0.557% | inactive | inactive | inactive | inactive | inactive |
| CC(CN(C)C)C(C)(O)Cc1ccc(Cl)cc1 (stereo unspecified) | – | inactive | inactive | – | 9.4% [at 42.5 µM] | inactive | inactive | inactive | inactive | inactive |
| Cc1ccc2c(Br)cc(Br)c(O)c2n1 | inactive | – | – | 8.41 µM (active) | -65.3% [at 42.5 µM] | inactive | – | inactive | – | 39.1 µM (active) |
| CC1(C)S[C@@H]2[C@H](NC(=O)C(c3ccccc3)S(=O)(=O)O)C(=O)N2[C@H]1C(=O)O (stereo partly specified) | – | inactive | inactive | – | – | inactive | inactive | inactive | inactive | inactive |
| CC(C)=CC(=O)C=C(C)C | – | inactive | inactive | inactive | 0.257% | inactive | inactive | inactive | inactive | inactive |
| Cc1ccco1 | – | inactive | inactive | – | – | inactive | inactive | inactive | inactive | inactive |
| CC(CC1c2ccccc2CCc2ccccc21)CN(C)C (stereo unspecified) | – | inactive | inactive | – | – | inactive | inactive | inactive | 10.7 µM (active) | inactive |
| CCCCCCCC/C=C\CCCCCCCCO | – | inactive | inactive | inactive | 4.79% | inactive | inactive | inactive | inactive | inactive |
| O=C=Nc1cccc(C(F)(F)F)c1 | inactive | inactive | – | 60.7 µM (active) | -56.5% | inactive | – | inactive | – | – |
| O=C1CCCCCCCCCCOCCCCO1 | – | inactive | inactive | – | – | inactive | inactive | inactive | inactive | inactive |
| C=Cc1ccc(S(=O)(=O)O)cc1 | inactive | inactive | inactive | – | 6.91% | inactive | inactive | inactive | – | – |
| O=C1c2ccccc2C(=O)N1CCc1noc(-c2ccc(CN3CCCCCC3)s2)n1 | – | inactive | 92.3 µM (active) | – | – | inactive | 35.7 µM (active) | – | inactive | inactive |
| CC1(CN2CCC(n3c(=O)[nH]c4ccccc43)CC2)OCc2ccccc2-n2cccc21 (stereo unspecified) | – | – | – | – | – | – | 19 µM (active) | inactive | 23.9 µM (active) | inactive |
| CC(C)Nc1cccnc1N1CCN(C(=O)c2cc3cc(NS(C)(=O)=O)ccc3[nH]2)CC1 | – | inactive | inactive | – | -20.7% [at 42.5 µM] | inactive | inactive | inactive | inactive | – |
| CC1=C(CC=O)C(C)(C)CCC1 | – | inactive | – | – | – | inactive | inactive | inactive | inactive | inactive |
| COc1cc(C(=O)NCCCCCC(=O)O)cc(OC)c1OC | – | inactive | inactive | inactive | 1.72% [at 42.5 µM] | inactive | inactive | inactive | inactive | – |
| C/C=C(/C(=C/C)c1ccc(O)cc1)c1ccc(O)cc1 | – | – | – | – | – | inactive | – | inactive | inactive | inactive |
| O=c1cc(-c2ccccc2)oc2ccc3ccccc3c12 | – | inactive | 25.3 µM (active) | – | -35% (active) | inactive | inactive | inactive | 24.5 µM (active) | – |
| O=C1NCCN1CCO | – | inactive | inactive | – | – | inactive | inactive | inactive | inactive | inactive |
| CC(=O)Nc1cc(S(=O)(=O)O)cc2cc(S(=O)(=O)O)c(N=Nc3ccccc3)c(O)c12 | – | inactive | 50.5 µM (active) | – | -5.56% | inactive | inactive | inactive | inactive | – |
| O=Cc1c2ccccc2c(Cl)c2ccccc12 | – | – | inactive | 9.45 µM (active) | -33.4% [at 42.5 µM] | inactive | – | inactive | inactive | inactive |
| CCN(CC)CCNC(=O)COc1ccc(OC)cc1 | – | – | inactive | – | – | inactive | inactive | inactive | inactive | inactive |
